From PubChem
Compounds with a hit are over-represented: about 0.65% of the library has one in this group of screens.
NS1 function inh: qHTS Assay for Inhibitors of Influenza NS1 Protein Function; Potency, µM (top dose mostly 46.1 µM), inactives show top-dose activity, positive = more growth; hit rate 0.4% among 270,000; AID 2326, 2010; further: potency means the concentration at half of the fitted maximal effect; actives are rising curves; nearly all actives have a fitted effect of over 50% in size
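A cell-based growth assay was used: compounds that relieve NS1-induced slow growth of budding yeast raise OD600. Assay medium was yeast nitrogen base with ammonium sulphate and -URA supplement, pH 6.0, with 2% galactose.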
SARS PLP yeast: qHTS of Yeast-based Assay for SARS-CoV PLP; S. cerevisiae expressing SARS-CoV PLpro, growth rescue; AID 485353, 2010; hit rate 0.19% among 330,000; Potency, µM (series often up to 32.9 µM), for inactives: at the top dose activity, positive = growth rescue, hits mostly activators; further: potency means the concentration at half of the fitted maximal effect; 0% is about no effect; nearly all actives have a fitted effect of over 55% in size
AMA1 RON2 block: qHTS for Inhibitors of AMA1-RON; Towards Development of Antimalarial Drug Lead: Primary Screen | Plasmodium falciparum AMA1 (3D7) - RON2 peptide interaction | AlphaScreen AMA1-biotinylated RON2 peptide binding | Potency, µM (top dose mostly 58.2 µM), inactives show at the highest dose activity change, negative = inhibition, usual class: inhibitors | hit rate 0.2% among 360,000 | AID 720542, 2013; active means well fitted inhibition curve with a large enough effect; inconclusive means small, poorly fitted or top-dose-only effect; inactive means no such curve, though single readings can be large or run the other way;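 further: potency means the concentration at half of the fitted maximal effect; 0% = vehicle wells and -100% = peptide control; nearly all actives have a fitted effect of over 45% in size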
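AMA1 (3D7) with his tag at 25 nM final met compounds first, then biotinylated RON2 peptide at 25 nM; detection used donor plus acceptor beads, 10 µg/mL apiece, read by AlphaScreen after 30 min at room temperature.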
NS1 inh valid: Assay for Inhibitors of Influenza NS1 Protein Function: Hit Validation; shares compounds with NS1 function inh; activity change, negative = inhibition, % at 32.9 µM; AID 492980, 2010; influenza NS1 function cell assay, 15-point titration; 1,400 tested, under 10 active; further: 0% is about no effect
Numbers without * were called inactive; ? = inconclusive; nt = no result shown. Unless noted, the call rests on the fitted dose curve.

SMILES | NS1 function inh | SARS PLP yeast | AMA1 RON2 block | NS1 inh valid
COc1cc(C2/C(=C(\O)c3ccc4c(c3)CC(C)O4)C(=O)C(=O)N2CCCn2ccnc2)cc(OC)c1OC (configuration not stated) | 2% | 5% | -1% | nt
O=C(O)c1cccc(SSc2cccc(C(=O)O)c2)c1 | -6% | nt | nt | nt
Cc1ccc(-c2cn(C[C@H]3CC[C@@H]([C@@H]4CC[C@H](Cn5cc(-c6ccc(C)cc6)nn5)O4)O3)nn2)cc1 | 24% | 5% | 0% | nt
CC(C)/C=C1\CC/C(=C\c2ccc(N(C)C)cc2)C1=O | 5% | -14% | 10% | nt
COc1cc(CNc2ccc(N3CCCC3)cc2)cc(Cl)c1OC | 13% | -1% | ? | nt
Cc1cc2c(cc1S(=O)(=O)Nc1ccc(C(C)C)cc1)OCCN2C | nt | 5% | nt | nt
CCn1cc2nc(SCC(=O)Nc3ccc(F)cc3F)n(Cc3ccccc3)c(=O)c2n1 | 6% | 14% | -8% | nt
COc1ccccc1C(=O)NC(=O)COC(=O)c1nc2nc(C)cc(C)n2n1 | nt | 1% | -7% | nt
Cc1oc(-c2ccccc2F)nc1CS(=O)CC(=O)NCc1cccs1 (configuration not stated) | 11µM* | 5% | 9% | 30
O=c1ccc(Cl)n[nH]1 | 7.9µM* | -2% | 7% | 14
COc1ccccc1NC(=O)CN(c1ccc(C)cc1)S(=O)(=O)c1c(C)n[nH]c1C | ? | 9% | ? | -11
CC(C)(C)OC(=O)N1CCC(C(=O)Nc2cccc(C(=O)NCCCCc3ccccc3)c2)CC1 | nt | nt | 3% | nt
COc1ccc(OC)c(NC(=O)CN(c2ccc(C)cc2)S(=O)(=O)c2c(C)n[nH]c2C)c1 | 15% | 3% | -5% | nt
Oc1ccc(COCc2ccc(F)cc2)c2cccnc12 | nt | 1% | nt | nt
CCOc1cc(/C=N/Nc2nc(-c3cccc(S(=O)(=O)N4CCCC4)c3)cs2)ccc1O | 10µM* | 11% | 3% | 19
COC(=O)[C@@]1(Cc2ccc(F)cc2)[C@H]2c3cc(C(=O)N4CCCC4)n(CCc4c[nH]c5ccc(OC)cc45)c3C[C@H]2CN1C(=O)c1ccccc1 | 13µM* | 7% | nt | 16
O=C(CNc1n[nH]c(=O)[nH]c1=O)N/N=C/C1CC=CCC1 (configuration not stated) | 2% | 0% | -3% | nt
COc1cccc(C(c2nnnn2CC2CCCO2)N2CCN(C(=O)c3ccco3)CC2)c1OC (configuration not stated) | 4% | -1% | -7% | nt
Cc1ccc(NC2=C(Cl)C(=O)c3ccccc3C2=O)cc1 | 11% | 16% | -23% | nt
CC1CC2(C)Oc3ccccc3C3OCC1(CO)C(C)C32 (configuration not stated) | ? | nt | 0% | 6
Cc1c(CCC(=O)NCCCC(=O)O)c(=O)oc2cc3oc4c(c3cc12)CCCC4 | 10% | 1% | 2% | nt
O=c1ccc(Cc2ccc(Cl)cc2)n[nH]1 | 2% | 3% | 10% | nt
COc1cc(/C=C/C(=O)c2ccc3c(c2)OCO3)cc(Cl)c1O | -48% | -6% | -3% | nt
CCCOP(=O)(c1ccc(N(C)C)cc1)C(Nc1ccccc1)c1ccc(N(C)C)cc1 (configuration not stated) | 20µM* | -2% | -15% | 9
CCOc1cc(C=NNC(=O)c2cccc(S(=O)(=O)N3CCCC3)c2)ccc1O | nt | -2% | 77% | nt
SMILES | NS1 function inh | SARS PLP yeast | AMA1 RON2 block | NS1 inh valid
COC1=C(Nc2ccc(O)cc2)C(=O)c2ccccc2C1=O | -14% | -7% | ? | nt
Cc1cccc(CC(=O)Nc2cc(=O)n(C)c(=O)n2C)c1 | ? | 0% | -2% | -7
CC(C)CCn1c(O)c(N=Nc2ccccn2)c2ccccc21 | -26% | -71% | 7% | nt
CSc1ncc(C(=O)Nc2ccccc2C)c(C)n1 | 2% | 0% | 2% | nt
COCCn1c(C(=O)N2CCCC2)cc2c1C[C@H]1CN(C(=O)c3ccccc3)[C@@](Cc3ccc(F)cc3)(C(=O)OC)[C@@H]21 | -28% | 14% | -2% | nt
COc1ccc(/C=N/Nc2nc(-c3cccc(S(=O)(=O)N4CCCC4)c3)cs2)cc1OC | 13µM* | 19% | 15% | 19
CCOc1ccccc1OCCC(=O)N1CCN(S(=O)(=O)c2ccccc2[N+](=O)[O-])CC1 | nt | -4% | -7% | nt
